According to ChEMBL document CHEMBL3988442, “University of Dundee, Small-Polar-MMV Screening Library” (2021):
For some of these results: Results with a measured potency or affinity are listed apart.

Assays:
Set-up in all cases: scale not given: direction of the effect not stated beside the values
[1] = target: Protein translocase subunit SecA (Escherichia coli (strain K12)) (UniProt P10408); test: Assay to Identify E. coli SecA ATPase Inhibitors; format: functional; settings: 30 µM
[2] = target: T1, Ubiquitin-activating enzyme e1, putative (Leishmania donovani (strain BPK282A1)) (UniProt E9BSI1); test: Leishmania donovani Ubiquitin Activating Enzyme (LdE1); format: functional; settings: 30 µM
T1 sequence (whole entry): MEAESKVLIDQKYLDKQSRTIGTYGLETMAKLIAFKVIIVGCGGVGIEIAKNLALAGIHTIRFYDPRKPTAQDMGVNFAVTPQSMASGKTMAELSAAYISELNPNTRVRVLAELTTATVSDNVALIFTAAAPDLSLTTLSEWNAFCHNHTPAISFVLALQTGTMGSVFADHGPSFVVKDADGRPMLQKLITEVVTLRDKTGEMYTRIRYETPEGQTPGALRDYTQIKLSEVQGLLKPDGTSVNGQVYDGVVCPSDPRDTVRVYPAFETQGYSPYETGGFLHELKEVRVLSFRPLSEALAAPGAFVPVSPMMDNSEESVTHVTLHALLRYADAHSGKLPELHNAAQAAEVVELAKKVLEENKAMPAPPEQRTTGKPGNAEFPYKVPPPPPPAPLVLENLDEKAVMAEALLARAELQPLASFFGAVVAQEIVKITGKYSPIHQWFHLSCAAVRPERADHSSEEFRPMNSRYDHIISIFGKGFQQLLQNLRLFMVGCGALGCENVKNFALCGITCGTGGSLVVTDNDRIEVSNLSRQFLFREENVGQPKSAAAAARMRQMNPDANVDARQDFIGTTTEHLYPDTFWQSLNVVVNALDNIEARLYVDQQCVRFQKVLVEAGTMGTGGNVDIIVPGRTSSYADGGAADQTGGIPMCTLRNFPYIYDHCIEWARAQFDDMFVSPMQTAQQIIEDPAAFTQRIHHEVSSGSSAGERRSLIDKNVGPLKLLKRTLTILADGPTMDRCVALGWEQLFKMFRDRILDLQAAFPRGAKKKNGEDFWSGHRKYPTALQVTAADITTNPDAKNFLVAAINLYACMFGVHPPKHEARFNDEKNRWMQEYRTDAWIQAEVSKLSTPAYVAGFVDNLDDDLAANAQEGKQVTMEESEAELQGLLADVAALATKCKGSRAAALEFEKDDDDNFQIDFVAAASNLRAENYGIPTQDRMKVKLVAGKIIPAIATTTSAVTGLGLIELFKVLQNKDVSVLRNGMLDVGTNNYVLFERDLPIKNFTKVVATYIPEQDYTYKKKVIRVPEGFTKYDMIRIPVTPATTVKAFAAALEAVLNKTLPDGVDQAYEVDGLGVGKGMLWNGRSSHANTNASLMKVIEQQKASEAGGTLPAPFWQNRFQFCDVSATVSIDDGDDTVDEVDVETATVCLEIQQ

[3] = target: AMP-activated protein kinase, AMPK (Homo sapiens) (UniProt P54646+O43741+P54619+Q9UGJ0+Q9Y478+Q13131+Q9UGI9); test: AMP-dependent Kinase enzyme assay. An in vitro enzyme assay that detects ADP turnover that is directly proportional to AMPK activity. This uses naive AMPK that is activated during the assay with MK-8722; format: functional; settings: 30 µM
[4] = target: Sialic acid-binding Ig-like lectin 9 (Homo sapiens) (UniProt Q9Y336); test: Hs-Siglec9 ALPHAscreen SOP 20170721; settings: 10 µM
Trypanosoma cruzi = test: Trypanosoma cruzi phosphomannomutase and mannose-1-phosphate guanylyltransferase assay; format: functional; settings: 10 µM
[5] = target: T2, Arginase-2, mitochondrial (Homo sapiens) (UniProt P78540); test: in vitro enzyme assay to detect the production of urea directly proportional to the activity of Arginase II; format: functional; settings: 33.3 µM; also: in the data most compounds retested in dose-response had high values
T2 sequence (whole entry): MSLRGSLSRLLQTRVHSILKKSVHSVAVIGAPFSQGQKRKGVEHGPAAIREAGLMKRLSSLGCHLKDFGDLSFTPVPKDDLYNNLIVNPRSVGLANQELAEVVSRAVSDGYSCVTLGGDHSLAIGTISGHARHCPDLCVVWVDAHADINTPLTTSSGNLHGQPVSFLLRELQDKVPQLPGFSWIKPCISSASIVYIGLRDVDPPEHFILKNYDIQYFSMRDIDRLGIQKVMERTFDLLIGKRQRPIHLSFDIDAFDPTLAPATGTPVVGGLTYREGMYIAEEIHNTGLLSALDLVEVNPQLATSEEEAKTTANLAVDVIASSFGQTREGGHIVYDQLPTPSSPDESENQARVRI

[6] = target: T3, Proteasome subunit beta (Trypanosoma cruzi) (UniProt O96673); test: Trypanosoma cruzi proteasome chymotrypsin-like activity (TcProtChymo) assay.; also: in the data most compounds retested in dose-response had high values; format: functional; settings: 9.37 µM
T3 sequence (whole entry): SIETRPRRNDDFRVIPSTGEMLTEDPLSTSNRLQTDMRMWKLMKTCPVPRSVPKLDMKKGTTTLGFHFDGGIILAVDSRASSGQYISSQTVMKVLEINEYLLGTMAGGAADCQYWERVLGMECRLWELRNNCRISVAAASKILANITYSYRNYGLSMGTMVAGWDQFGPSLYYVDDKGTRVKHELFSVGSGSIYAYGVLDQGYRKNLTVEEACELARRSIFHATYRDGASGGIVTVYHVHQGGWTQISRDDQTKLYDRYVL

Homo sapiens = species on record: Homo sapiens; test: To identify inhibition of the IFN signalling (Jak-Stat) pathway via expression of an eGFP reporter gene under the control of an IFN-stimulated response element (ISRE) containing MxA promoter.; format: functional; settings: 30 µM
[7] = target: T4, Tyrosyl-tRNA synthetase, putative (Trypanosoma cruzi (strain CL Brener)) (UniProt Q4DSP6); test: Trypanosoma cruzi tyrosyl tRNA synthetase (TcYRS) _High Tyrosine SOP; format: functional; settings: 30 µM; also: in the data most compounds retested in dose-response had high values
T4 sequence (whole entry): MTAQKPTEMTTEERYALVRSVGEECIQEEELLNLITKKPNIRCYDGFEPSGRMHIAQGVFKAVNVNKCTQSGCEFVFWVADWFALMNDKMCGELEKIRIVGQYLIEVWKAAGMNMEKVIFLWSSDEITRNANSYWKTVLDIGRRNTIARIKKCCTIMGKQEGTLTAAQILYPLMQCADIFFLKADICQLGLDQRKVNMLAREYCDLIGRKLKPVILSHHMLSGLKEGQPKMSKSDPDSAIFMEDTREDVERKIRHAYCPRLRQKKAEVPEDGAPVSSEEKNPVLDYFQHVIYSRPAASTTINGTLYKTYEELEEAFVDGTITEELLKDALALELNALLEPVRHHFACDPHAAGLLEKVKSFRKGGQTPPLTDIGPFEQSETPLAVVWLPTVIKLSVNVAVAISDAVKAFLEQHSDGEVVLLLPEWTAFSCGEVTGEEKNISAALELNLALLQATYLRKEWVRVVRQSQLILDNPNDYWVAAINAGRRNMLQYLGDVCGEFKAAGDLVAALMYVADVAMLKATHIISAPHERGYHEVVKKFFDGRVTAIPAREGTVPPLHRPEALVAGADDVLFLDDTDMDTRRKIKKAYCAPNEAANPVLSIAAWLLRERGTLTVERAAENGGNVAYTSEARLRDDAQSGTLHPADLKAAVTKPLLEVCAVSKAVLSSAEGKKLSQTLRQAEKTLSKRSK

[8] = target: T4, Tyrosyl-tRNA synthetase, putative (Trypanosoma cruzi (strain CL Brener)); test: Trypanosoma cruzi tyrosyl tRNA synthetase (TcYRS) SOP; format: functional; settings: 30 µM
[9] = target: Chromo domain-containing protein 1 (Saccharomyces cerevisiae (strain ATCC 204508 / S288c) (Baker's yeast)) (UniProt P32657); test: ScCHD-1 Enzyme Inhibition Assay; format: functional; settings: 30 µM; also: in the data most compounds retested in dose-response had high values
Chromo domain-containing protein 1 (Saccharomyces cerevisiae (strain ATCC 204508 / S288c) (Baker's yeast)), sequence (P32657 whole entry, the tested form may be a part): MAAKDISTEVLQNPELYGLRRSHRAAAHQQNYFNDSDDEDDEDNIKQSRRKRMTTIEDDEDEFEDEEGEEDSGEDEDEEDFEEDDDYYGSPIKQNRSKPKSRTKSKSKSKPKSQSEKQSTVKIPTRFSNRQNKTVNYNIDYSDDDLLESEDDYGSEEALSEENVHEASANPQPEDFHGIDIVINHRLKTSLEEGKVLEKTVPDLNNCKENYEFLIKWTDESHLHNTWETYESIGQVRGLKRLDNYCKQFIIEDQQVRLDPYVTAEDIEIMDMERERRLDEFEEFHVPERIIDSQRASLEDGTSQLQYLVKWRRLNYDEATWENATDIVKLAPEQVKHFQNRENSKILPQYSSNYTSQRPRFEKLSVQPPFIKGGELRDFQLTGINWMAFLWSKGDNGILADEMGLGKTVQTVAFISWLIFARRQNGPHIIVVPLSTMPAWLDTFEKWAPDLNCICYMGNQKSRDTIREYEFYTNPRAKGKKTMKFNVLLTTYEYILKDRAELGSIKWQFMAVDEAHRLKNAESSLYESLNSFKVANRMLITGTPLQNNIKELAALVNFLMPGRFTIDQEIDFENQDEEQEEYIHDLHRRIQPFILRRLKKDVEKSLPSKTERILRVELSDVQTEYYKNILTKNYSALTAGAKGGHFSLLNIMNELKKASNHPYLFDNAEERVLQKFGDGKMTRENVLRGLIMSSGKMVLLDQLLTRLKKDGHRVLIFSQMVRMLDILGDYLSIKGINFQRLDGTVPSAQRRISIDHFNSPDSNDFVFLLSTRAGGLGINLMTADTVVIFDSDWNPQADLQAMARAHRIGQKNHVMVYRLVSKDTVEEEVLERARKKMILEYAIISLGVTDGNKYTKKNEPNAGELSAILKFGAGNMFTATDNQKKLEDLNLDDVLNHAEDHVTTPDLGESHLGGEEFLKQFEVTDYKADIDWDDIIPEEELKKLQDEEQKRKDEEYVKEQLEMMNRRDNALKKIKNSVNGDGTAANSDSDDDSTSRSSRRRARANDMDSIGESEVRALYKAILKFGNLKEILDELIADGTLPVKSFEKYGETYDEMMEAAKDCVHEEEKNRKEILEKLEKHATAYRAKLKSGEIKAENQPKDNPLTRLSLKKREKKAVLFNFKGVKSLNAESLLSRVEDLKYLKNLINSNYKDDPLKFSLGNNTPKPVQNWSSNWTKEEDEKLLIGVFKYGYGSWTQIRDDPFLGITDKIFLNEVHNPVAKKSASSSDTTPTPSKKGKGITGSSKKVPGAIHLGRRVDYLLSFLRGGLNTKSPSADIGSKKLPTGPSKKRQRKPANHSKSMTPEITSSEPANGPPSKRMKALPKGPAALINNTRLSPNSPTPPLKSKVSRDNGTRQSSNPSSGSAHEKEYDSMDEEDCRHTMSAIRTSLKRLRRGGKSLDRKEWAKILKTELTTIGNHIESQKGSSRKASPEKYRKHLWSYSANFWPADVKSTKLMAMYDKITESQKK

Protein translocase subunit SecA (Escherichia coli (strain K12)), sequence (P10408 whole entry): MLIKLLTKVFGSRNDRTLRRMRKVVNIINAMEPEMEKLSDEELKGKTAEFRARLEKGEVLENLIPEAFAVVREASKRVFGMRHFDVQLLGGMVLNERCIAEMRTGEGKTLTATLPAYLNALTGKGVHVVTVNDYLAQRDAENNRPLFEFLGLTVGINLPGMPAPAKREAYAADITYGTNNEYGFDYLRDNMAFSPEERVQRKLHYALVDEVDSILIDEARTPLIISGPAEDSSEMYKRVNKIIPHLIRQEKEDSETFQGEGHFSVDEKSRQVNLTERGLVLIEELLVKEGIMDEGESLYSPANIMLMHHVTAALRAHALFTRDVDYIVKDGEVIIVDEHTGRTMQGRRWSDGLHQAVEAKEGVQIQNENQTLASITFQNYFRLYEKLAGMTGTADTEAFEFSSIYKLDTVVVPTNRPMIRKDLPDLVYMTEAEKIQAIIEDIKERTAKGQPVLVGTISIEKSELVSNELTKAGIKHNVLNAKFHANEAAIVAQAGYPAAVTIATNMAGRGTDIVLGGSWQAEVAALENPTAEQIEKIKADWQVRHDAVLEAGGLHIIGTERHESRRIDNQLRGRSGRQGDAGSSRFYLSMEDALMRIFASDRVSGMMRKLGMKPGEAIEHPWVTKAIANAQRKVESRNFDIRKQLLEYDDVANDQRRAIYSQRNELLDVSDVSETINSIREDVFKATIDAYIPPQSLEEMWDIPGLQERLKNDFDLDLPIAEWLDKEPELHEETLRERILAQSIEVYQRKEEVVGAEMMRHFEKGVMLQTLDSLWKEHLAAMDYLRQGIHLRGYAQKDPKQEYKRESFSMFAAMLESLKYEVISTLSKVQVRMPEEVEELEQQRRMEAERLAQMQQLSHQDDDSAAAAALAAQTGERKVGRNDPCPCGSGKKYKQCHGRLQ
Sialic acid-binding Ig-like lectin 9 (Homo sapiens), sequence (Q9Y336 whole entry): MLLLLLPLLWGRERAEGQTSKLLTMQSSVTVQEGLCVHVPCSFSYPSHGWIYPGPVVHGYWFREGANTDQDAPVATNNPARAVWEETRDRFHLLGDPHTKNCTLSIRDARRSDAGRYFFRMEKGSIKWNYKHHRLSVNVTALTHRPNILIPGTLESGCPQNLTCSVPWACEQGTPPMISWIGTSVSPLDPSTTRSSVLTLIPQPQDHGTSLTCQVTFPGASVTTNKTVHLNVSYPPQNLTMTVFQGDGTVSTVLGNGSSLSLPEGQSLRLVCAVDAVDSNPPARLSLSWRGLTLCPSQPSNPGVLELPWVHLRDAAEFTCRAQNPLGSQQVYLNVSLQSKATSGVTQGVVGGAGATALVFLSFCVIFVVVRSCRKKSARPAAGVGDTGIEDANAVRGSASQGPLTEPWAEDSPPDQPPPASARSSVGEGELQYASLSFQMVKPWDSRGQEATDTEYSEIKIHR

| SMILES | Percent Effect [1] [%] | Percent Effect [2] [%] | Percent Effect [3] [%] | Percent Effect [4] [%] | Percent Effect (Trypanosoma cruzi) [%] | Percent Effect [5] [%] | Percent Effect [6] [%] | Percent Effect (Homo sapiens) [%] | Percent Effect [7] [%] | Percent Effect [8] [%] | Percent Effect [9] [%] |
| --- | --- | --- | --- | --- | --- | --- | --- | --- | --- | --- | --- |
| Cn1ccnc1CNC1CCCN(Cc2noc(C3CC3)n2)C1 (stereo unspecified) | -1.62 | 0 | -11.6 | 4.95 | 2.9 | 3.81 | 13.8 | 1.96 | 10.1 | 17.1 | -3.57 |
| O=C(Nc1cccnc1)N1CCC(n2ccc(C(F)(F)F)n2)CC1 | -7.93 | 8.22 | -4.95 | 13 | 3.72 | -0.909 | 10.5 | 2.75 | 1.07 | 10 | -5.84 |
| CC(c1cccnc1)N(C)Cc1csc(-c2ccccn2)n1 (stereo unspecified) | -7.3 | 5.48 | -12.1 | 19.7 | 6.66 | 3.64 | 5.86 | 8.26 | 5.38 | 15 | 92.8 |
| COc1ccccc1Oc1ncccc1CNC(=O)C(C)N1CCCC1 (stereo unspecified) | -3.48 | 12.5 | -6.43 | 29.1 | 3.4 | 50.3 | 11.8 | -6.43 | 4.21 | 12.8 | -9.98 |
| Cc1cc(NC(=O)NCc2ccccc2OC(F)F)n(C)n1 | 1.45 | 6.33 | 5.29 | -4.29 | -7.69 | 4.09 | 21.3 | 4.53 | 3.12 | 2.53 | -5.23 |
| CNC(=O)c1ccc(C(=O)N2CCCC(n3cc(C)cn3)C2)cn1 (stereo unspecified) | -7.4 | 26 | -0.148 | 5.41 | 9.18 | 3.56 | 12 | 26.2 | 9.71 | 26.8 | -11.2 |
| CN(CCN1CCOCC1)C(=O)CCCc1ccccc1 | -3.72 | 0 | 3.21 | 3.74 | 4.38 | -3.55 | 13.9 | -19 | 5.32 | 5.2 | 0.287 |
| CSc1sc(NC(=O)Cc2c(C)nc(C)[nH]c2=O)nc1C | -6.26 | 7.89 | -7.94 | 7.61 | 5.83 | -2.68 | 6.18 | 7.45 | 7.35 | 12.2 | -12.2 |
| Cc1nnc(N2CCC(CS(N)(=O)=O)CC2)c(C#N)c1C | -5.18 | 2.6 | -17.4 | -9.8 | 0.49 | -1.9 | 16.1 | 7.88 | 3.81 | 9.41 | -16.6 |
| CC1(C)CC(N2Cc3nc(N)ncc3C2=O)CC(C)(C)N1 | 0.646 | 10.4 | -3.77 | 8.41 | 4.23 | -35.9 | 10.7 | 11 | 6.45 | 21 | -5.13 |
| O=C(c1ccno1)N1CC[C@@H]2O[C@@H](COCCN3CCCC3)CC[C@@H]21 | -3.63 | 10.8 | 1.12 | -3.29 | 1.66 | -1.59 | 21.2 | -0.519 | 5.41 | 15.4 | -2.39 |
